{"source": "PubChem BioAssay", "note": "Active and inactive are the calls of the source. How the calls were made is not given here."}
{"target": "Pantothenate synthetase (Mycobacterium tuberculosis (strain ATCC 25618 / H37Rv)) (UniProt P9WIL5)", "sequence (P9WIL5 whole entry, looked up)": "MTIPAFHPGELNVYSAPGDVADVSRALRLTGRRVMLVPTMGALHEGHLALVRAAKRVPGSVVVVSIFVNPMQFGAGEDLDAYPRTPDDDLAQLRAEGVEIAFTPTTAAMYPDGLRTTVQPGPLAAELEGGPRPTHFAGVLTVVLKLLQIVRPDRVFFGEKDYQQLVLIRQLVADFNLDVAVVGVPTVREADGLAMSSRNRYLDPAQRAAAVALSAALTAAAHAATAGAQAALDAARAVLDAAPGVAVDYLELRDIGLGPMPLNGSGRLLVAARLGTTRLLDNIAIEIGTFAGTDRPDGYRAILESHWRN", "test": "Recombinant Mtb pantothenate synthetase (PanC) inhibitors, coupled enzyme, confirmatory (AID 375);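 further: 0% = full reaction with vehicle and 100% = no enzyme background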", "settings": "coupled enzyme assay; at 10 µM, hits give high values"}
{"smiles": "Cn1cccc1Cc1nnc(SCC(=O)NCc2ccc(F)cc2)n1-c1ccc(F)cc1", "inhibition": "2% (inactive)"}
{"smiles": "Cc1cccc(C)c1-n1nnnc1SCSc1nnnn1-c1c(C)cccc1C", "inhibition": "1% (inactive)"}
{"smiles": "CCOP(=O)(c1ccc(N(C)C)cc1)C(O)c1ccccc1OC", "note": "(stereo not drawn)", "inhibition": "5% (inactive)"}
{"smiles": "CC(C)(O)C1=NOC(c2ccccc2)C1", "note": "(stereo not drawn)", "inhibition": "0% (inactive)"}
{"smiles": "OCc1nc(CO)n(Cc2ccccc2)n1", "inhibition": "0% (inactive)"}
{"smiles": "CCCCN(C(=O)c1ccc(Cl)cc1)C1CC2CCC(C1)N2C", "note": "(stereo not drawn)", "inhibition": "0% (inactive)"}
{"smiles": "CCN(CC)S(=O)(=O)c1cccc(-c2nnc(SCCOc3ccccc3C)o2)c1", "inhibition": "1% (inactive)"}
{"smiles": "COCCN(CCOC)S(=O)(=O)c1ccc(C(=O)Nc2nnc(C3CC3)o2)cc1", "inhibition": "0% (inactive)"}
{"smiles": "CCCCN(CC)CCCNC(=O)c1cc2c(=O)n(C)c3ccccc3c2n1C", "inhibition": "0% (inactive)"}
{"smiles": "COC(=O)C1=C(C)NC(C)=C(C(=O)OC)C1C(=O)OC1CCCCC1=O", "note": "(stereo not drawn)", "inhibition": "0% (inactive)"}
{"smiles": "Cc1ccc2[nH]c(=O)c(CN(CCCN3CCOCC3)C(=O)Nc3cccc(Cl)c3)cc2c1", "inhibition": "0% (inactive)"}
{"smiles": "COC(=O)CCCCC(=O)C1C(=O)CC(C)(C)C(C(=O)OC)C1=O", "note": "(stereo not drawn)", "inhibition": "0% (inactive)"}
{"smiles": "CC(=O)c1cccc(-n2nnnc2SCC(=O)N2CCCC2)c1", "inhibition": "5% (inactive)"}
{"smiles": "N#CC1=C(N)OC2=C(C(=O)CCC2)C1CCc1ccccc1", "note": "(stereo not drawn)", "inhibition": "1% (inactive)"}
{"smiles": "CCCSC1=C(C#N)C(c2cc(OC)ccc2OC)CC(=O)N1", "note": "(stereo not drawn)", "inhibition": "14% (inactive)"}
{"smiles": "COc1c2occc2c(OC)c2c(=O)cc(C)oc12", "inhibition": "8% (inactive)"}
{"smiles": "CC(=O)N1C(=O)C2(Nc3ccccc3N2)c2ccccc21", "inhibition": "1% (inactive)"}
{"smiles": "CCOC(=O)N1CCN(Cc2ccccc2F)CC1", "inhibition": "19% (inactive)"}
{"smiles": "O=C(Nc1ccc(Cl)c(Cl)c1)Nc1cc(C(=O)N2CCOCC2)ccc1N1CCCCC1", "inhibition": "4% (inactive)"}
{"smiles": "CN(CC(=O)O)S(=O)(=O)c1cc(Cl)ccc1Cl", "inhibition": "1% (inactive)"}
{"smiles": "Cc1cnc(-c2nnc(N(C)C(=O)C3CCOC3)s2)cn1", "note": "(stereo not drawn)", "inhibition": "3% (inactive)"}
{"smiles": "O=C(NC(C(=O)c1ccccc1)n1ccc(=O)[nH]c1=O)c1ccccc1", "note": "(stereo not drawn)", "inhibition": "0% (inactive)"}
{"smiles": "Cn1c(=O)cc(OCCCC(=O)Nc2ccc3c(c2)OCCO3)c2ccccc21", "inhibition": "1% (inactive)"}
